Screening data from PubChem.
Tb PFK inh = qHTS Assay to Find Inhibitors of T. brucei phosphofructokinase; ATP-dependent 6-phosphofructokinase (Trypanosoma brucei brucei), O15648; T. brucei PFK, ADP-Glo luminescence; Potency, µM (series often up to 57.5 µM), for inactives: at the highest dose activity, negative = inhibition, usual class: inhibitors; 330,000 tested, 0.17% active;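 note: 0% = uninhibited 1x PFK enzyme wells and -100% = no-enzyme wells; nearly all actives have a fitted effect of over 60% in size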
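1.25 nM PFK with 0.5 mM F6P and 0.1 mM ATP in 0.1 M TEA pH 8.0, 5 mM MgCl2, incubated 45 min at room temperature; ADP measured by ADP-Glo luminescence; compounds titrated up to 57 uM.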
BRCA1 expr up = qHTS Assay to Identify Small Molecule Activators of BRCA1 Expression. MCF7-BRCA1-FFLuc reporter, luminescence, 48 h; response scale: scaled: vehicle 0%, 10 µM genistein 100%. 380,000 tested, 1.1% active. Potency, µM (series often up to 46.1 µM), for inactives: top-dose activation, usual class: activators; note: nearly all actives have a fitted effect of over 80% in size
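Compounds are tested at multiple concentrations on MCF7 BRCA1-luciferase reporter cells seeded at 2000 per well; after 48 h, a single luminescence end-point is taken and curves fitted to the normalized data.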
VDR inhibitor = Inhibitors of the vitamin D receptor (VDR): qHTS | VDR-SRC2-3 peptide fluorescence polarization, 2 h | 400,000 tested, 0.93% active | AID 504847, 2011 | Potency, µM, without a hit: max response, negative = inhibition, hits mostly inhibitors; note: % is set by controls: 0 for no effect and ±100 for the full control effect
Target sequence (P11473 whole entry, looked up): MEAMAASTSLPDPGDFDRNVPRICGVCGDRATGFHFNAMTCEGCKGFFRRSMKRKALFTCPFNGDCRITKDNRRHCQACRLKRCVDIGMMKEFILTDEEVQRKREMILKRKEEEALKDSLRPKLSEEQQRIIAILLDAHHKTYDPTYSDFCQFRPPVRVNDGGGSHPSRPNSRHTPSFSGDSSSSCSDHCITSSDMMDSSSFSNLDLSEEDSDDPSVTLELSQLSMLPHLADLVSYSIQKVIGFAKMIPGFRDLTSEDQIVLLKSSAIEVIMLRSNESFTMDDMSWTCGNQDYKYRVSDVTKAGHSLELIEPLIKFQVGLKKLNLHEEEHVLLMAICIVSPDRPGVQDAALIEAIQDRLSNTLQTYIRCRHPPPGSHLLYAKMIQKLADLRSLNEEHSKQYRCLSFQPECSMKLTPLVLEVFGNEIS
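After 23 nl compound addition and a short centrifugation, plates sat for 2 hours at ambient temperature; polarization of fluorescence then indicated loss of VDR binding to peptide SRC2-3.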
PLK1 PBD block = qHTS for Inhibitors of PLK1-PDB (polo-like kinase 1 - polo-box domain): Primary Screen | Plk1 PBD binding of FITC phosphopeptide, fluorescence polarization | Potency, µM, without a hit: max response, negative = inhibition, usual class: inhibitors | 360,000 tested, 2.8% active | AID 720504, 2013; note: series mostly up to about 57 µM; % is set by controls: 0 for no effect and ±100 for the full control effect; nearly all actives have a fitted effect of over 65% in size
Starred values were filed as active, the others as inactive; ? = inconclusive; · = not tested or not shown; ! = a repeat was not active. Compounds with a hit are over-represented: about 3.9% of the library has one in this group of screens. Calls come from the whole dose curve; as a rule, active = well fitted curve in the direction sought with a large enough effect; inconclusive = small, poorly fitted or top-dose-only effect, or another doubt; inactive = no such curve, though single readings can be large; an effect the other way counts as inactive or inconclusive. Potency is the fitted concentration of half-maximal effect.

SMILES	Tb PFK inh	BRCA1 expr up	VDR inhibitor	PLK1 PBD block
COc1ccc(-n2c(/C=C\c3ccccc3F)nc3ccccc3c2=O)cc1OC	·	·	14.2%	·
CC(=O)Nc1c2sscc-2n(C)c1=O	·	·	39.8µM*	·
c1ccc2sc(C3(N4CCCC4)CCCCC3)cc2c1	·	·	-23.8%	·
NC(=O)CI	·	·	79.4µM*	·
CC1=NNC(=O)C1C(c1ccc(F)cc1)C(C#N)C#N (centres undefined)	·	0.0%	?	29.9µM*
CC(C(=O)OC1CC2CCC(C1)N2C)c1ccc(Br)cc1 (centres undefined)	·	·	0.9%	·
C[C@H](N)Cc1cccc(C(F)(F)F)c1	·	·	2.2%	·
CCn1c(O)c(C=Nc2ccc(N3CCOCC3)cc2)c(=O)n(CC)c1=S	2.6%	-47.6%	-20.4%	21.2µM*
CCOC(=O)Cn1cc(C(=O)c2ccccc2F)c2ccccc21	2.7%	10.0%	?	21.2µM*
C#Cc1cccc2c1c(C(=O)c1ccc(Cn3c(C)nc4cnccc43)c(F)c1)cn2C(=O)N(C)C	·	·	6.8%	·
Cc1nn(Cc2ccccc2)c(Cl)c1C(=O)O	0.7%	1.6%	13.2%	-5.7%
O=C(COc1ccccc1/C=C1/NC(=O)NC1=O)Nc1ccccc1	-7.1%	-19.5%	?	3.36µM*
O=C(NC1CCCCC1)Oc1cc2oc(=O)sc2cc1Cl	7.6%	-12.1%	31.6µM*	2.67µM*
Cc1ccccc1CN1C(=O)C(C)N=C(c2ccccc2)c2ccccc21 (centres undefined)	·	·	1.0%	·
CNC(C)C(O)c1ccc(O)cc1 (centres undefined)	·	·	0.1%	·
C[C@]12CCC3C(CC[C@]4(O)C[C@@H](O)CC[C@]34C=O)[C@@]1(O)CC[C@@H]2C1=CC(=O)OC1 (some centres undefined)	·	·	2.2%	·
CN1C(=O)C(=Cc2ccccc2OCc2ccc(C(=O)O)cc2)C(=O)N(C)C1=O	1.9%	57.8%	?	11.9µM*
CC1=C[C@H]2[C@]3(O)C(C=C(CO)C[C@]2(O)C1=O)[C@@H]1C(C)(C)[C@]1(O)[C@H](O)[C@H]3C (some centres undefined)	·	·	4.1%	·
COc1ccc(/C=C2/C(=O)N(Cc3ccco3)C(=O)N(C(C)C)C2=O)cc1	-5.7%	-4.7%	?	3.36µM*
CN1C(=O)C(=Cc2ccc(OCC(=O)Nc3ccccc3)cc2)C(=O)N(C)C1=O	-23.8%	-7.6%	?	7.52µM*
CC(C)=CCCC(C)C1CC[C@@]2(C)C3=C(CC[C@@]12C)C1(C)CCC(O)C(C)(C)C1CC3 (some centres undefined)	·	·	35.5µM*	·
Cc1ccc(/C=C2\C(=O)NC(=O)N(CC3CCCO3)C2=O)s1 (centres undefined)	-29.5%	12.9%	?	4.74µM*
CCC(=O)OC1(c2ccccc2)C(C)CN(C)CC1C (centres undefined)	-1.9%	5.4%	-0.2%	-0.3%
C=CCN1C(=O)C2(C(C(=O)OC)=C(N)Oc3c2c(=O)oc2ccccc32)c2ccccc21 (centres undefined)	·	-11.4%	3.0%	·
O=c1[nH]/c(=C\c2ccc(N(CCCl)CCCl)cc2)c(=O)[nH]/c1=C\c1ccc(N(CCCl)CCCl)cc1	·	-15.2%	·	·
SMILES	Tb PFK inh	BRCA1 expr up	VDR inhibitor	PLK1 PBD block
O=C1Nc2ccc(Cl)cc2C(c2ccccc2Cl)=NC1O (centres undefined)	·	·	-0.8%	·
CN1[C@@H](CC(=O)c2ccccc2)CCC[C@H]1C[C@H](O)c1ccccc1	-0.3%	-6.9%	1.6%	-16.2%
CC1CN=C(NCCc2ccccc2)S1 (centres undefined)	-13.1%	15.2%	-9.6%	2.2%
COc1cc(/C=C(/C)[N+](=O)[O-])ccc1OCc1ccccc1Cl	2.4%	-96.2%	8.91µM*	2.38µM*
CC(C)c1ccc(N2C(=O)NC(=O)/C(=C\c3cnc(-c4ccccc4)nc3)C2=O)cc1	-4.4%	35.1%	-22.2%	21.2µM*
O=C(OCc1ccc(Cl)c(Cl)c1)c1ccccn1	?	0.1%	-7.6%	1.0%
CC(O)(CS(=O)(=O)c1ccccc1)C(=O)Nc1ccc(C(F)(F)F)cc1 (centres undefined)	-0.6%	0.2%	-10.9%	-12.7%
Oc1c(Br)cc(Br)cc1CN1CCN(Cc2ccccc2)CC1	4.6%	-55.3%	-5.0%	-6.1%
Nc1c(C(=O)NCc2ccco2)c2nc3ccccc3nc2n1Cc1ccc(F)cc1	0.4%	-57.5%	-8.8%	26.7µM*
Clc1cccc(C2NCc3ccccc3-n3cccc32)c1 (centres undefined)	-10.4%	-5.7%	-9.1%	29.9µM*
O=c1[nH]cc(N(CCCl)CCCl)c(=O)[nH]1	·	·	17.8µM*	·
Cc1nn(C2CCOC(C)(C)C2)c2c1C(c1ccc(OC(C)C)cc1)SCC(=O)N2 (centres undefined)	2.3%	2.7%	79.4µM*	-18.7%
CCN[C@]1(c2cccs2)CCCCC1=O	·	·	4.5%	·
Cc1ccc(N2C(=O)/C(=C/c3ccc(CN(CCC#N)S(C)(=O)=O)o3)C(=O)NC2=S)cc1	-2.1%	0.9%	?	5.97µM*
CCN(CC)C(=O)/C(Cl)=C(\C)OP(=O)(OC)OC	·	·	-1.8%	·
O=C(Cc1c(Cl)cccc1Cl)N1CCN(Cc2ccccc2)CC1	-3.5%	-20.1%	?	-14.4%
CCOc1ccc(C(C)=O)cc1Cn1ccsc1=N	0.0%	3.2%	-0.3%	-11.5%
Cc1ccccc1C(=O)NNC(=S)NC(=O)COc1ccccc1	-17.1%	-0.8%	?	29.9µM*
O=C(CI)c1ccc(Cl)cc1	·	16.4%	·	·
COc1ccc(-n2c(-c3ccccc3[N+](=O)[O-])nc3ccccc3c2=O)cc1	-1.8%	-18.1%	?	21.2µM*
C=CC[C@]1(O)CCC2C3CCC4=CCCCC4C3CCC21C (some centres undefined)	·	·	-10.5%	·
CC[n+]1c(-c2ccccc2)c2cc(N)ccc2c2ccc(N)cc21	·	-89.5%	6.31µM*	-11.7%
CC[n+]1c(/C=C/N(C)c2ccccc2)sc2ccc(Cl)cc21	3.6%	-82.5%	0.5%	-12.0%
O=C(O)c1cc(O)c(O)c(O)c1	·	·	50.1µM*!	·
Cn1ccnc1P(=S)(c1nccn1C)N1CCOCC1	-21.4%	9.1%	?	26.7µM*
CCCCCC(O)C1C(=O)OC(C)C(O)\C=C/C=C\C=C/C=C\C=C(\C)C(O)C(O)C(O)CC(O)CC(O)CC(O)CC(O)CC1O (centres undefined)	·	·	1.9%	·
